# Source: PubChem BioAssay AID887 (National Center for Advancing Translational Sciences (NCATS), 2007)
# The campaign covered roughly 74,000 compounds. About 1,100 (1.5%) were called active. Inconclusive results (about 5%) are left out. Calls come from the whole dose curve; as a rule, active = well fitted inhibition curve with a large enough effect; inconclusive = small, poorly fitted or top-dose-only effect; inactive = no such curve, though single readings can be large or run the other way. This excerpt belongs to a sample that is enriched for actives.
# Molecular target: Polyunsaturated fatty acid lipoxygenase ALOX15 (Homo sapiens) (UniProt P16050)
# Sequence (P16050 whole entry, looked up): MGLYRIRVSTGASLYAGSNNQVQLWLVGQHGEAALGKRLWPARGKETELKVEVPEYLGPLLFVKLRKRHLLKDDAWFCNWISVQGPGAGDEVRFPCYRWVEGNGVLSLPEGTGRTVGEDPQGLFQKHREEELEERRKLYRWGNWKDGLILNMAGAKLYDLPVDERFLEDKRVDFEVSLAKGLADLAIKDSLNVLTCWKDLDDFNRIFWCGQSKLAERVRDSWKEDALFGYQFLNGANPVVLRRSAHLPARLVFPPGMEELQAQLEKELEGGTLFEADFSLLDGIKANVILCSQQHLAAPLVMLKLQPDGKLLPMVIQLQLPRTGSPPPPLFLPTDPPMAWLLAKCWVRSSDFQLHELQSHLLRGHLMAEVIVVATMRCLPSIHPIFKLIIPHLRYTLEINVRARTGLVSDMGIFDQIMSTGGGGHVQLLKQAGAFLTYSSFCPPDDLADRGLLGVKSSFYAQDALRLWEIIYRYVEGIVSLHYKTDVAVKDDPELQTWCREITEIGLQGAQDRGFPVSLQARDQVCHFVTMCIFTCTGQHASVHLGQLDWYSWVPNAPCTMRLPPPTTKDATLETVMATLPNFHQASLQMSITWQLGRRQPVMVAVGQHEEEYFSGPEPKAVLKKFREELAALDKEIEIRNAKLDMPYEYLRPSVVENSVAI
# Test: qHTS Assay for Inhibitors of 15-hLO (15-human lipoxygenase); note: nearly all actives have a fitted effect of over 55% in size
# Settings: purified 15hLO-1, xylenol orange hydroperoxide absorbance; series mostly up to 57.1 µM; activity change, negative = inhibition: at the top concentration
# Description: Assay Overview: NIH Molecular Libraries Screening Centers Network [MLSCN] NIH Chemical Genomics Center [NCGC] MLSCN Grant: MH081283-01A1 PI Name: Holman, T.R., University of California, Santa Cruz Human lipoxygenase 15hLO-1 is a member of the closely related lipoxygenase family of enzymes which catalyze the site-specific oxidation of arachidonic acid to various hormone precursor molecules and as such is a candidate for drug development in a variety of disease areas, such as cancer and inflammation. Inhibition of 15hLO-1 activity was screened by utilizing arachidonic acid as a substrate. The extent of hydroperoxide product formation was measured by a secondary chromogenic reaction in which xylenol orange (XO, Sigma-Aldrich, cat. number 39,818-7) reacts with the ferric ions produced from the reaction between the hydroperoxide and ferrous ions. The Fe(III)-XO complex is characterized with red-shifted absorbance at 560 nm. A purified preparation of human 15hLO-1 was supplied by Professor Ted Holman, University of California, Santa Cruz.
# Assay Protocol: Buffer: 25 mM Hepes pH 7.5, 0.01% Triton X-100. Reagents/Controls: Buffer in columns 3 and 4 as negative control (no enzyme). Substrate solution: 50 uM arachidonic acid (Sigma-Aldrich, St. Louis, MO) final concentration dispensed throughout the plate. Enzyme: 40 nM 15hLO-1 final concentration in columns 1, 2, 5-48. Column 1 is neutral (100% activity). Column 2 contained pin-transferred titration of NDGA (nordihidroguaiaretic acid, Sigma-Aldrich, N 5023, top concentration 10 mM in DMSO, then 1:2 dilution in duplicate). (Dilution factor: 23 nL into 4 uL.) Chromogenic detection reagent (divalent iron/xylenol orange, Fe-XO): 200 uM xylenol orange plus 300 uM ferrous ammonium sulfate prepared freshly in 50 mM sulfuric acid. Assay Steps: Three uL of enzyme were dispensed to 1536-well Greiner black clear bottom plates. Compounds and controls (23 nL) were transferred via Kalypsys PinTool. The plates were incubated for 15 min at room temperature, and then 1 uL of substrate solution was added to start the reaction. After room temperature incubation for 6 minutes, 4 uL of Fe-XO solution was added to each well followed by a short spin (1000 rpm, 15 sec) and the plates were then incubated for 30 min. The absorbance at 405 and 573 nm were measured using ViewLux (Perkin-Elmer) High-throughput CCD imager and absorbance protocol settings. The 573-to-405 absorbance ratio was used to compute reaction progress.
# % is set by controls: 0 for no effect and ±100 for the full control effect; potency is the fitted concentration of half-maximal effect.
Structure (SMILES),Potency,"activity change, negative = inhibition"
CC[C@@H]1CN2CC[C@@H]1C[C@H]2[C@H](O)c1ccnc2ccc(OC)cc12,–,-20.9% [at 25.6 µM] (inactive)
COC(=O)N(c1ccc(OC)cc1)P1(=S)OCCC(C)O1 (stereo not given),3.98 µM (active),–
CCN1C[C@]2(COC)C(O)C[C@H](OC)[C@@]34C5C[C@]6(O)C(OC)C(O)[C@](OC(C)=O)(C5C6OC(=O)c5ccccc5)C(C(OC)C23)C14 (stereo not given in full),–,-2.83% (inactive)
CC(C)(Cc1c[nH]c2ccc(Cl)cc12)NCCOc1ccccc1OCC1CC1,12.6 µM (active),–
COc1ccc2c3c1OC1CC(O)C=C[C@@]31CCN(C)C2 (stereo not given in full),–,-0.861% (inactive)
CN1C2CC3CC1C(O3)C2O (stereo not given),–,-1.11% (inactive)
CN(C)C1C(=O)C(C(N)=O)=C(O)[C@@]2(O)C(=O)C3=C(O)c4c(O)cccc4[C@@](C)(O)C3C[C@@H]12 (stereo not given in full),–,3.68% [at 25.6 µM] (inactive)
CC(=O)OC1C2CCC3C1(CC(O)[C@@]1(O)[C@@H](CC(O)C1(C)C)[C@]3(C)O)C[C@@]2(C)O (stereo not given in full),–,1.91% (inactive)
C[C@@]12CCC3C(CC[C@@H]4CC(O)CC[C@@]34C)C1CCC2O (stereo not given in full),–,0.523% (inactive)
CNC(C)[C@@H](O)c1ccccc1 (stereo not given in full),–,1.77% (inactive)
CC1=CC(=O)C2=C(C)C[C@H](O)[C@H]3[C@H](C)C(=O)O[C@@H]3C12 (stereo not given in full),–,0.0263% [at 25.6 µM] (inactive)
CNCC[C@H](Oc1ccc(C(F)(F)F)cc1)c1ccccc1,inactive,–
N#Cc1c(Cl)c(Cl)c(Cl)c(C#N)c1Cl,–,-5.52% (inactive)
CCC(C)C(=O)O[C@@H]1C[C@@]2(C)C(c3ccoc3)OC(=O)CC23OC2(C)O[C@@]14[C@@]1(C)C(CC(=O)OC)C5(C)CC1(O)C(O)(C5OC(=O)C1(C)OC1C)C(OC(C)=O)[C@@]34O2 (stereo not given in full),–,1.08% (inactive)
Clc1ccc(C(c2ccc(Cl)cc2)n2cc[n+](C[C@@H](OCc3ccc(Cl)cc3Cl)c3ccc(Cl)cc3Cl)c2)cc1,20 µM (active),–
